aSyn 5UTR inh – MLPCN primary screen, SNCA 5' untranslated region; alpha-synuclein 5'UTR reporter, inhibitor activity; inhibition, % (tested at 7.5 µM); 0.82% of 300,000 active; AID 1813, 2009; in the data active = inhibition above about 60%;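 also: H4 neuroglioblastoma cells stably carrying SNCA 5'UTR luciferase fusion; 0% = DMSO wells and 100% = positive control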
HSP90 inh – HSP90 inhibitors, primary screen, cell lysate, luminescence | 0.91% of 290,000 active | AID 1789, 2009 | Rabbit reticulocyte lysate, luciferase refolding luminescence, 3 h | Heat shock protein HSP 90 (rabbit reticulocyte lysate; luciferase refolding) | inhibition, % at 5.6 µM;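 active = inhibition above the screen-wide mean plus 3 SD, computed separately per campaign, cut at about 16% in these data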;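 also: 0% = DMSO wells and 100% = 60 µM geldanamycin wells; inhibitors lower the luminescence because luciferase stays unfolded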
TRAIL sens C8 – viability loss with TRAIL in NB7+C8 cells, primary screen, TRAIL sensitizer project, cell-based, ATPlite luminescence | inhibition (viability loss, TRAIL sensitization), % at 10 µM | 1% of 360,000 active;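 active = compounds causing at least 50% loss of cell viability in the single-dose screen, relative to plate controls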
TROY NFkB inh – inhibitors of TROY-driven NF-kB signaling, primary screen, Q293 LMP1-TROYcd cells, NF-kB luciferase, uHTS; Q293 LMP1-TROYcd NF-kB luciferase reporter, 4 h; inhibition, % at 10 µM; 0.98% of 360,000 active; AID 1347056, 2019;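 active = compounds whose plate-normalised and pattern-corrected inhibition of the luciferase reporter signal at the single screening dose is 50% or more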
TWEAK-Fn14 inh – inhibitors of TWEAK-Fn14 signaling, primary screen, luciferase reporter cells, uHTS; TWEAK-stimulated Fn14 reporter cells, luciferase luminescence, 8 h; inhibition, % at 10 µM; 2% of 360,000 active; in the data active = inhibition above about 50%
HIF-2a block – HIF-2a reporter inhibitors, primary screen, luminescence, 786-0 RCC cells; 786-0 RCC cells HIF-2a reporter, luciferase luminescence, overnight; 0.72% of 360,000 active; inhibition, % at 18.8 µM; AID 624352, 2012;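 active = inhibition of the luminescence signal of 40% or more relative to plate controls, in a single-dose primary screen at 18.75 µM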
Starred values were filed as active, the others as inactive; . = no result given. In the library only some 3.9% were active in any assay of this set; here they are far more common.

SMILES	aSyn 5UTR inh	HSP90 inh	TRAIL sens C8	TROY NFkB inh	TWEAK-Fn14 inh	HIF-2a block
Cc1nnc(NC(=O)c2ccc(S(=O)(=O)C(F)F)cc2)s1	-78.4	3.6	50.4*	-28.5	-2.8	-163.5
COc1ccccc1-c1c(C)oc2c(CN3CCN(CCO)CC3)c(O)ccc2c1=O	3.6	-0.2	-3.9	.	86.2*	3.3
Cc1cccc(C)c1-n1nnnc1-c1nc2cc3ccccc3cc2[nH]c1=O	.	.	6.0	25.1	44.6	13.6
O=[N+]([O-])c1ccc(Br)c(CN2CCN(c3ncc(Cc4ccccc4)cn3)CC2)c1	.	.	1.0	.	.	-1.9
Cc1cccc(/C=C2/Sc3ccc(C(=O)NCCN4CCCC4)cc3NC2=O)c1	-58.0	-2.7	22.4	-3.2	-10.4	5.1
Cc1ccc(S(=O)(=O)N2CCN(c3ncnc4scc(-c5ccccc5)c34)CC2)cc1	.	.	31.2	1.7	-3.1	-3.6
O=C(COc1ccccc1/C=C1\SC(=O)NC1=O)Nc1ccccc1	14.5	3.9	3.8	10.0	9.9	13.7
Cc1noc(C)c1NC(=O)N(C)C[C@H]1Oc2ccc(NS(=O)(=O)c3ccc(F)cc3)cc2C(=O)N([C@H](C)CO)C[C@@H]1C	.	.	-23.1	-0.4	-11.4	-5.6
CCOC(=O)c1cnc(-n2nc(C)cc2C)nc1NC1CCCCC1	34.5	2.1	9.6	53.7*	49.2	8.6
N/C(=N\OC(=O)c1ccccc1Cl)c1ccncc1	-106.5	-2.8	20.8	-35.1	15.0	-328.9
COc1cc(N=Nc2ccccc2C(=O)O)ccc1O	-9.4	3.1	-37.8	4.9	12.2	-10.2
CCN1CCN(Cc2ccc(NC(=O)c3cc(NC(=O)c4cncc(-c5cccs5)c4)cc(OC)c3)cc2C(F)(F)F)CC1	108.8*	2.3	84.7*	8.0	-63.6	-21.0
Cc1cc2c(cc1C)NC(=O)C(C)CN2 (configuration not stated)	.	.	-5.3	30.1	14.5	-232.6
O=C(Nc1nc(-c2nc3ccccc3s2)cs1)c1ccc(S(=O)(=O)N2CCOCC2)cc1	-75.2	-4.2	40.3	64.2*	77.8*	-284.6
CCN(Cc1ccccc1)S(=O)(=O)c1ccc(C(=O)Nc2nnc(-c3ccccc3OC)o2)cc1	66.6*	-1.6	10.8	7.6	-8.7	17.0
CNC[C@@H]1OCc2cnnn2CCCC(=O)N([C@H](C)CO)C[C@H]1C	.	.	-10.2	0.4	7.5	7.0
O=C(/C=C/Sc1ccc(C(F)(F)F)cn1)c1ccccc1	-72.4	2.6	24.7	22.3	60.1*	-11.8
COc1ccccc1OCC(=O)NCC(c1cccs1)N1CCOCC1 (configuration not stated)	-0.4	-0.7	-8.8	14.5	13.1	-0.6
CC(C)(CNC(=S)NCCc1ccccc1)CNC(=S)NCCc1ccccc1	2.2	5.5	7.2	37.6	55.8*	-2.5
CC(C)(C)c1ccc(C(=O)NCCC(=O)Nc2ccc3c(c2)OCCO3)cc1	.	.	11.4	64.6*	66.8*	-25.6
CN(Cc1cc(=O)[nH]c2ccccc12)C(=O)c1ccccc1	-22.0	-4.2	-3.7	-28.1	-10.5	-22.5
CCc1ccc(-c2cn(-c3nc(C)cc(C)n3)c(=N)o2)cc1	-5.6	-5.5	3.3	-0.7	90.9*	-103.5
O=C(/C=C/Nc1ccc(F)c(F)c1)c1ccc(Br)cc1	-191.7	4.7	14.9	-46.9	-21.2	-285.7
Cc1cccnc1NC(=O)Nc1cccc(F)c1	.	.	-8.2	-59.1	-39.3	-262.5
CN(Cc1ccccc1)c1ncnc(N)c1[N+](=O)[O-]	1.5	4.3	-0.3	27.1	34.2	11.3
SMILES	aSyn 5UTR inh	HSP90 inh	TRAIL sens C8	TROY NFkB inh	TWEAK-Fn14 inh	HIF-2a block
COc1cc2c(c3oc(-c4ccccc4)cc(=O)c13)C=CC(C)(C)O2	18.5	-2.7	2.7	18.7	64.1*	7.8
COc1ccc(C(=O)NC2CCN(C(=S)Nc3cc(C)cc(C)c3)CC2)cc1	22.7	0.8	-8.2	-2.4	7.2	14.4
COc1ccc(/C=C2/SC(=S)N(n3c(C)ccc3C)C2=O)cc1	-5.4	10.5	61.5*	-36.7	15.1	1.1
Cc1cc(C(=O)CSc2nnc(-c3ccc4c(c3)OCO4)o2)c(C)n1-c1ccc(F)cc1	-2.1	3.2	-9.2	13.2	64.6*	21.7
O=C(NC1CCCCCC1)c1cc2ccccc2oc1=O	-139.2	10.2	12.4	5.4	53.9*	-187.6
COc1ccc(CC(=O)Nc2cccc(-c3nnc(-c4cccc(C)c4)o3)c2)cc1OC	-187.4	1.4	3.3	60.9*	88.9*	-81.9
NC(=S)NN=C1CSSC1	.	.	17.3	-5.5	-4.9	-1.5
COC(=O)c1ccc2nc(C)cc(Nc3ccc(N(C)C)cc3)c2c1	-3.6	3.0	3.6	-9.8	-14.8	6.2
COc1ccccc1CNC(=O)c1oc2ccccc2c1C	16.3	1.7	1.6	50.9*	-3.5	-49.0
CCN(C(=O)C1CC1)C1CCS(=O)(=O)C1 (configuration not stated)	6.6	.	11.6	66.5*	11.8	9.6
CC1(C)C(=O)C2(C(=O)NCc3ccccc3)CCC1C2 (configuration not stated)	0.8	16.5*	-4.3	1.2	-1.5	5.2
CCOC(=O)c1oc2ccccc2c1CSc1nnnn1-c1ccc(C)cc1	29.7	-3.4	-11.1	7.0	-6.4	-10.7
CCOC(=O)c1ccc(-c2ccc(/C=N/NC(=O)CN(c3ccccc3Br)S(C)(=O)=O)o2)cc1	-140.0	16.4*	21.8	-4.5	67.2*	-159.9
CN1CCN(c2cc(CNC[C@H]3O[C@@H](n4cnc5c(=O)[nH]c(N)nc54)[C@H](O)[C@@H]3O)ccc2F)CC1	.	.	-10.4	4.8	2.6	8.3
Cc1ccc(C)c(NC(=S)N=Nc2c(O)n(C)c3ccc(S(=O)(=O)N4CCOCC4)cc23)c1	77.8*	1.4	12.6	0.3	-1.3	21.9
O=C(Nc1nc2ccc(S(=O)(=O)N3CCCCC3)cc2s1)C1CCCO1 (configuration not stated)	20.7	1.1	19.8	11.3	5.2	10.0
CC(=O)c1ccc(NC(=O)Nc2ccccc2)cc1	-10.1	-2.7	60.1*	-33.1	23.4	-85.8
COc1cc(NC(=O)COc2cc(O)c3c(c2)OC(C)(C)CC3=O)cc(OC)c1OC	-28.1	2.4	39.6	48.4	77.8*	-74.0
COc1ccc(OCCN(C)Cc2ccccc2)cc1	-31.6	4.0	-3.3	-32.4	-9.5	-25.6
Cc1nn(S(=O)(=O)c2cccs2)c(C)c1Sc1ccccc1	.	0.6	.	.	.	.
CCOC(=O)c1csc(COc2ccccc2Cl)n1	-22.3	-3.9	4.3	-23.1	5.0	-23.7

Screens as filed in PubChem.
